Assay [1] is described as follows: circadian clock period modulators, cell-based, LOPAC library, luminescence reporter (AID 2774).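 Note: values are relative to mean of DMSO wells on each plate.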 To be noted: circadian reporter cells, at 7 µM, actives lie on both sides.
Assay [2] deals with Hepatitis C virus NS3 helicase. In words: HCV NS3 helicase inhibitors, primary screen, biochemical, fluorescence polarization, LOPAC1280 library (AID 687035; in the data active = inhibition above about 37%). The following applies: Purified HCV NS3 helicase, Cy5-dT15 ssDNA binding fluorescence polarization; stronger effect = higher value; concentration not given here. For orientation: Fluorescence polarisation rises when a labelled molecule tumbles more slowly, as on binding a larger partner.

A short description of assay [3]: Cy5 fluorescence quenching or enhancement artefacts, artefact control for HCV NS3 helicase inhibitor project, biochemical, LOPAC1280 (AID 687037). To be noted: Cy5-DNA-NS3h complex fluorescence interference counterscreen.
In assay [4] the test system is Aerobactin synthetase IucA (Klebsiella pneumoniae). The experiment in a line: IucA aerobactin synthetase inhibitors, biochemical, Tocris library, absorbance (AID 1345561).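 Note: 100% = enzyme without compound and 0% = no enzyme.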 The following applies: purified IucA enzyme assay, absorbance (OD) read-out; stronger effect = lower value;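 tested at 8 µM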.
The nature of assay [5]: sensitizers of A549 cells to miR-34 induction, primary screen, imaging, A549 dox-inducible miR-34, nuclei and caspase counts (AID 1347080;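 active = compounds whose cell count with miR-34 switched on is under 0.7 times the count with it off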). To be noted: A549 miR-34 inducible, Hoechst nuclei count, 48 h.
Assay [6] is described as follows: inhibitors of Cryptococcus chitosan production, flow cytometry, Cibacron Brilliant Red staining (AID 1347148).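 Note: compound exposure lasted three days at 37 degrees C.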 The following applies: Cryptococcus neoformans chitosan, stronger effect = lower value; at 10 µM unless noted. A general note: In flow cytometry, cells or beads pass a laser one at a time.
Assay [7] is described as follows: phospholipid biosynthesis inhibitors in animal cells, primary screen, cell-based, LOPAC library, screen 4 (AID 1347384). The following applies: phospholipid biosynthesis inhibition screen, at 10 µM.
The nature of assay [8]: viability rescue of complex I mutant cybrids, primary screen, cell-based, galactose medium, ATP luminescence (AID 1645843;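 active = z-score of at least 1.8 in each of two replicates, scored against plate mean and spread of sample wells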;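 note: positive z means more ATP and so rescue of galactose-driven cybrid death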). To be noted: complex I mutant cybrid cells, 72 h, stronger effect = higher value.
Assay [9] is described as follows: hESC survival regulators, cell-based (AID 493140).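 Note: cells exposed to compounds for four days before counting.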 To be noted: human embryonic stem cell survival screen; stronger effect = higher value.
Assay [10] is described as follows: survival rescue of mitochondrial mutant cells in low glucose, primary screen, MELAS cybrids, Rieske KO mouse fibroblasts, CellTiter-Glo (AID 1508586;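 active = mean z-score across replicates of 1.96 or higher in either the MELAS or the Rieske mutant cell line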;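 note: z relative to plate mean and SD of compound and empty wells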).
Assay [11] can be described thus: liver-stage malaria parasite growth inhibition, primary screen, cell-based, HepG2, luciferase luminescence, HepG2 viability (AID 624349; in the data active = parasite load remaining mostly below about 12%, no sharp cut-off; inactive = mostly above about 10%;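 note: 100% = mean of DMSO negative control wells on the same plate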). The following applies: P. berghei liver stage in HepG2, luciferase luminescence, concentration not given here; parasite load remaining: stronger effect = lower value; viability: measured here: HepG2 viability without parasites.
[12] abbreviates: stronger effect = lower value, cell number ratio, induced over uninduced.
[13] abbreviates: measured here: relative caspase fold change +Dox/-Dox.
Where [14] appears, read: measured here: total cells with miR-34 induction, stronger effect = lower value.
[15] abbreviates: measured here: total cells without miR-34 induction.
The mark [16] stands for this setting: MELAS cybrid survival, CellTiter-Glo 48 h, stronger effect = higher value.
The mark [17] stands for this setting: Rieske KO mouse fibroblast survival, CellTiter-Glo 72 h.

Here are results for six molecules from PubChem BioAssay.

“And” between values parts separate entries of the source, which are not always exact repeats. Identical values can stand only once. The source made the active and inactive calls. Unless noted, the rule behind the calls is not given here.

Regarding `COC(=O)c1c(C)[nH]c(C)c1C(=O)c1ccccc1Cc1ccccc1`, the period change in assay [1] is 0.045 h (inactive). Moreover, in assay [2], the inhibition (as a rule, the change of the read-out against control, counted positive when it falls) was -1% (inactive). Further, the fluorescence ratio (interference) in assay [3] was 1 (inactive). For the same molecule, the remaining activity (usually the signal under treatment as a percentage of the control signal) in assay [4] was 110% (inactive). Further, the fold change is 0.994 (inactive) and 1.2 (inactive) and 0.953 (inactive) in assay [5] (setting [12]); 0.778 and 0.775 and 0.777 in assay [5] (setting [13]). For the same molecule, the cell count in [5] (setting [14]) was 7970 and 5070 and 7630; in assay [5] (setting [15]) it was 8020 and 4240 and 8010. Further, the fold fluorescence in assay [6] is 5.89 [at 143.9 µM] (inactive). Also, in [7], the outcome was inactive. The z-score in [8] was -0.58 (inactive) and -0.485 (inactive).
Regarding `O=S(=O)(c1cccc2c(Cl)cccc12)N1CCCNCC1`, the period change in [1] was 0.09 h (inactive). Besides, in [9], the survival is 62 (inactive). In addition, the inhibition in assay [2] was -2% (inactive). Besides, in [3], the fluorescence ratio (interference) was 1 (inactive). Also, the remaining activity in assay [4] was 97.3% (inactive). For the same molecule, the fold change was 1.19 (inactive) and 0.923 (inactive) and 0.938 (inactive) in assay [5] (setting [12]); 1.59 and 1.07 and 1 in assay [5] (setting [13]). The cell count was 6430 and 3010 and 7700 in assay [5] (setting [14]); 5390 and 3260 and 8210 in [5] (setting [15]). Also, the fold fluorescence in assay [6] is 11.9 [at 153.9 µM] (inactive). Also, in [7], the molecule was classed as inactive. Also, the z-score in [8] was -0.995 (inactive) and -0.78 (inactive).
As to `CC(C)(C)n1nc(-c2ccc(Cl)cc2)c2c(N)ncnc21`, the survival in assay [9] is 53.1 (inactive). Besides, in assay [4], the remaining activity is 92.2% (inactive). Besides, the fold change was 1.17 (inactive) and 0.851 (inactive) and 0.882 (inactive) in [5] (setting [12]); 0.727 and 0.97 and 0.665 in [5] (setting [13]). Further, the cell count in assay [5] (setting [14]) is 797 and 2420 and 4980; in [5] (setting [15]), 682 and 2850 and 5640. Besides, the fold fluorescence in assay [6] was 4.87 [at 165.7 µM] (inactive). For the same molecule, the z-score is 0.749 (inactive) in assay [10] (setting [16]), -0.167 in assay [10] (setting [17]) and 1.28 (inactive) in assay [8].
As to `Clc1ccc(N2CCN(Cc3c[nH]c4ncccc34)CC2)cc1`, in [1], the period change was 0.105 h (inactive). In addition, in [2], the inhibition is 12% (inactive). Further, the fluorescence ratio (interference) in assay [3] is 1 (inactive). Besides, in assay [4], the remaining activity is 95.2% (inactive). Besides, the fold change in [5] (setting [12]) is 1.07 (inactive) and 0.896 (inactive); in assay [5] (setting [13]) it was 0.721 and 0.794. Further, the cell count in assay [5] (setting [14]) is 9090 and 6380; in assay [5] (setting [15]), 8470 and 7120. For the same molecule, the call in assay [7] was inactive. For the same molecule, the z-score in [8] is -0.965 (inactive) and -1.05 (inactive).
`CC(C)NC[C@H](O)COc1ccc(CC(N)=O)cc1`: in [1], the period change was -0.06 h (inactive). The parasite load remaining in assay [11] is 111% (inactive). Moreover, the viability (commonly a read-out of living cells in per cent, often relative to untreated cells) in assay [11] stood at 102%. Moreover, the inhibition in assay [2] is -2% (inactive). In [3], the fluorescence ratio (interference) is 1 (inactive). Besides, the remaining activity in assay [4] is 87% (inactive). Moreover, the fold change is 1.04 (inactive) and 0.889 (inactive) and 0.97 (inactive) in assay [5] (setting [12]); 1.51 and 1.14 and 0.697 in assay [5] (setting [13]). Moreover, the cell count is 7050 and 9340 and 9400 in assay [5] (setting [14]); 6770 and 10500 and 9690 in assay [5] (setting [15]). Also, the result in assay [7] was inactive. The z-score is -0.419 (inactive) in [10] (setting [16]); -1.01 in assay [10] (setting [17]); 0.305 (inactive) and -0.32 (inactive) in assay [8].
Consider `COc1ccccc1N1CCN(CCN2C(=O)CC3(CCCC3)CC2=O)CC1`, for which the period change in [1] is -0.035 h (inactive). For the same molecule, in assay [2], the inhibition is -5% (inactive). Moreover, the fluorescence ratio (interference) in assay [3] was 1 (inactive). For the same molecule, in assay [4], the remaining activity is 96.2% (inactive). Moreover, the fold change in assay [5] (setting [12]) is 1.01 (inactive) and 0.904 (inactive) and 0.921 (inactive); in assay [5] (setting [13]) it was 1.78 and 0.65 and 0.553. Further, the cell count is 10300 and 7050 and 8240 in [5] (setting [14]); 10200 and 7800 and 8940 in assay [5] (setting [15]). For the same molecule, the molecule was called inactive in [7]. Also, the z-score in assay [10] (setting [16]) was -0.152 (inactive); in [10] (setting [17]) it was -0.237; in assay [8] it was -0.235 (inactive) and -0.615 (inactive).
